D1 PAM – Potentiators of Human D1 Dopamine Receptor: qHTS; D(1A) dopamine receptor (Homo sapiens), P21728; HEK293 TREx D1 cells, calcium flux, dopamine EC20 potentiation; potentiation, % at 10 µM; actives 0.036% (n = 360,000); in the data active = potentiation above about 30%
Target sequence (P21728 whole entry, looked up): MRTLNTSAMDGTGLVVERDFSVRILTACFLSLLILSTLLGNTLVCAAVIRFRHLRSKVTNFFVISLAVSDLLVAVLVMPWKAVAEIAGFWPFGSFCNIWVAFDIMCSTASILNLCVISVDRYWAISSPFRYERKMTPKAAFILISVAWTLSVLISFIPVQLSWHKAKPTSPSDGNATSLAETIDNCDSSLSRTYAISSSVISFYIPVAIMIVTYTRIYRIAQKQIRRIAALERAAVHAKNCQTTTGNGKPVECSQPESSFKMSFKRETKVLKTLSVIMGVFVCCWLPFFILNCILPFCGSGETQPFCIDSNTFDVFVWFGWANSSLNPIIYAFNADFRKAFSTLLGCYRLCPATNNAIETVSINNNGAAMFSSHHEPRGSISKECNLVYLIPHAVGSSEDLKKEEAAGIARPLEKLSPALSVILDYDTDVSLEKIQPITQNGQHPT
D1 ag – Allosteric Agonists of the Human D1 Dopamine Receptor: qHTS; D(1A) dopamine receptor (Homo sapiens), P21728; HEK293 T-REx D1 cells, calcium flux, agonist mode; activation, % at 2 µM; actives 1% (n = 360,000)
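Tetracycline-induced HEK293 TREx D1 cells, force-coupled to calcium signalling, were dye-loaded with a no-wash calcium kit. Compound was pin-added after a 10 s baseline. Fluorescence was read kinetically at 1 cycle/s for 180 s, with calcium rises flagged as agonism.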
TRHR PAM – qHTS for Small Molecule Agonists and Allosteric Enhancers of Human TRH Receptor: Primary Screen for Enhancers; Thyrotropin-releasing hormone receptor (Homo sapiens), P34981; TRHR cells, fluo-8 calcium fluorescence, EC20 TRH enhancement; enhancement, % at 2 µM; actives 0.66% (n = 360,000); AID 493056, 2011; in the data active = enhancement above about 30%
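TRHR-expressing cells loaded with fluo-8 calcium dye were read kinetically (ex 480/em 530) during compound addition, then stimulated with an EC20 of TRH (10 nM final). Enhancement of the Gq-mediated intracellular calcium response was scored.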
D1 antag – Antagonist of Human D 1 Dopamine Receptor: qHTS; D(1A) dopamine receptor (Homo sapiens), P21728; HEK293 TREx D1 cells, calcium flux, dopamine EC80; stronger effect = lower value; activity change, negative = inhibition, % at 10 µM; actives 3.2% (n = 360,000); AID 504652, 2011; in the data active = activity change below about -30%
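Compound effects on dopamine-evoked calcium signalling were measured in tetracycline-induced HEK293 Trex D1 cells. Dopamine at EC80 followed a 180 s compound pre-read, and fluorescence was tracked kinetically for 180 s more.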
TRHR agonist – qHTS for Small Molecule Agonists and Allosteric Enhancers of Human TRH Receptor: Primary Screen for Agonists. Thyrotropin-releasing hormone receptor (Homo sapiens), P34981. TRHR cells, calcium flux fluo-8, FDSS agonist mode. activation, % at 2 µM. actives 0.18% (n = 360,000). AID 493084, 2011
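Steps: seed TRHR cells overnight; add fluo-8 no-wash Ca dye, RT 30 min–1.5 h; record 10 s baseline; pin-transfer compounds; monitor fluorescence 1 cycle/s for the agonist window. Calcium increases flag candidate agonists.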
Large screens that a line does not name were inactive; ! = not confirmed by another sample. This is a sample that favours compounds with a hit; in the whole collection about 4.7% have one here. Cut-off read from the data, not from the text of the source, unless noted: active = activation above about 30%; inactive = the rest.

O=C(Nc1c2c(nn1-c1ccc(Cl)cc1)CS(=O)(=O)C2)c1ccc2c(c1)OCO2	none
N[C@@H](CO)c1nnc([C@H](CCC(=O)O)NC(=O)C2CCNCC2)o1	D1 antag -37.9
O=C(NCc1cccc(Cl)c1)c1oc(=O)c2ccccc2c1-c1ccccc1	none
Cc1ccc(C(=O)Nc2ccc(N3CCN(C)CC3)cc2)c(Cl)c1	D1 antag -33
COc1cc(C(=O)NCCOc2ccccc2)c(Br)c(OC)c1OC	none
CCC(=O)N1c2ccccc2C(C)(c2ccccc2)CC1(C)C (centres undefined)	none
COc1cc(NC(=O)CN(C)C2CCCCC2)c(C)cc1[N+](=O)[O-]	D1 antag -74
Cc1ccc(NC(=S)NCc2ccccc2)cc1S(=O)(=O)N1CCCCC1	D1 ag 33, D1 antag -35
Cc1ccc(NC(=O)C2CCN(C(=O)OC(C)(C)C)CC2)cc1S(=O)(=O)N1CCCCC1	D1 antag -38
COc1cc2ccccc2cc1C(=O)Nc1ccc2oc(-c3ccc(F)cc3Cl)nc2c1	none
Cc1ccc(S(=O)(=O)N(C)C)cc1NC(=O)COC(=O)CCC1CCCCC1	D1 antag -39
CC1=CC(C)(C)NC(=S)N1c1ccc(C)c(C)c1	D1 ag 59.6, D1 antag -30.8
Cc1cc(C)cc(NC(=O)CCNC(=O)c2ccc([N+](=O)[O-])cc2)c1	none
Cc1ccc(-c2noc(CN(C3CCCCC3)S(=O)(=O)c3ccc(F)cc3)n2)cc1	none
Cc1c(Cl)ccc2sc(N3CCN(C(=O)CS(=O)(=O)c4ccccc4)CC3)nc12	D1 ag 49 (no result: D1 antag)
CCCCC(NC(=O)CCc1c(C)c2cc3c4c(oc3c(C)c2oc1=O)CCCC4)C(=O)O (centres undefined)	none
Cc1ccccc1C(=O)Nc1ccc2c(c1)CCCN2C(=O)c1cccs1	D1 antag -37.4!
C=CCn1c(SCC(=O)Nc2ccc(S(N)(=O)=O)cc2)nnc1-c1cnccn1	none
COc1ccc(N(CC(=O)NC2CCCCC2)C(=O)CCCC(=O)Nc2ccccn2)cc1	none
Cc1cccc(N2CCN(C(c3ccncc3)c3nnnn3C(C)(C)C)CC2)c1C (centres undefined)	D1 antag -40.3
Cc1ccc2[nH]c(=O)c(CN(C(=O)c3cccc(Cl)c3)C(C)(C)C)cc2c1	none
CC(=O)c1ccc(NC(=O)COc2ccccc2C(=O)Nc2ccccc2)cc1	D1 antag -61
Cc1ccccc1-c1noc(CCC(=O)Nc2cccc(C)c2C)n1	none
O=C(c1ccccc1)c1ccc(OCC(O)CNCc2cccc(Cl)c2)cc1 (centres undefined)	D1 ag 43
Cc1n[nH]c(C)c1CCc1nc2c3ccccc3nc(SCC(N)=O)n2n1	TRHR PAM 33.0
Cc1ccc2nc(NC(=O)C3CC(=O)N(Cc4ccco4)C3)sc2c1 (centres undefined)	TRHR PAM 36
CSc1ncc(Cl)c(C(=O)Nc2ccc(S(=O)(=O)N3CCC(C)CC3)cc2)n1	none
Cc1ccc(NC(=O)NC2CC(=O)N(c3ccc4c(c3)OCCO4)C2)c(C)c1 (centres undefined)	D1 antag -47
CCOc1ccc(-c2nc3scc(-c4cccs4)c3c(=O)[nH]2)cc1	D1 antag -75
C/C=C1\C(OC2OC(CO)C(O)C(O)C2O)OC=C(C(=O)OC)C1CC(=O)OCC1C(C)C(OC(=O)CC2C(C(=O)OC)=COC(OC3OC(CO)C(O)C(O)C3O)/C2=C\C)CC1C(CO)CO (centres undefined)	D1 antag -31.2
Cc1occc1C(=O)NNS(=O)(=O)c1ccc(Cl)cc1	TRHR PAM 37
O=C(N/N=C\C=C\c1ccc2c(c1)OCO2)c1cccnc1	D1 antag -39
CCCN(CCC)C(=O)Cn1c(=O)n(-c2ccc(C)cc2)c(=O)c2ccc(C(=O)NCc3ccccc3Cl)cc21	D1 antag -66.0
CCCCNS(=O)(=O)c1ccc(NC(=O)c2c(-c3ccccc3)noc2C)cc1	none
COc1ccc(CNC[C@@H](CCCCN(C)Cc2ccc(OC)cc2)N2C[C@H](c3ccccc3)N(CCc3ccc(Cl)c(Cl)c3)C(=O)C2=O)cc1	D1 ag 39
COc1cc(Cl)c(C)cc1NC(=O)c1sc2nc3n(c(=O)c2c1C)CCCCC3	none
Cc1ccc(-n2nnc(-c3nsc(NC(=O)c4cccc(Cl)c4)n3)c2C)cc1C	none
CCOC(=O)c1c(C)c(C(=O)NCc2ccc(Cl)cc2)c(C)n1C	TRHR PAM 35
Cc1ccc(S(=O)(=O)NCC(=O)OC(C(=O)c2ccccc2)c2ccccc2)cc1 (centres undefined)	none
Cc1ccc(N2CCN(Cc3nnc(-c4ccc5c(c4)OCO5)o3)CC2)c(C)c1	D1 antag -30
Cn1c2ccccc2c(=O)c2c(=O)n(C3CCCCC3)c(-c3cccs3)nc21	D1 ag 116.3, D1 antag -32.2
COc1ccc(/C=N/Nc2nc(N3CCCC3)nc(N3CCCC3)n2)c(OC)c1OC	D1 antag -42
CCC(C)NC(=O)COC(=O)Cc1sc(N)nc1-c1ccc(C)cc1 (centres undefined)	D1 antag -60
COC(=O)c1cc(-c2ccc(Br)cc2)c2c(=O)n(C)c(=O)n(C)c2n1	none
CCc1cccc(NC(=O)c2ccc(NC(=O)N3CCSc4ncccc43)cc2)c1	none
Cc1ccc(C)c(NC(=O)c2nnn(CC(=O)Nc3cccc(C)c3C)c2N)c1	none
COc1cccc(/C=C2\CCC(C3CCCC3)C2=O)c1OC (centres undefined)	none
CCOC(=O)Cc1cc(=O)[nH]c(/N=C(\N)Nc2ccc(C)c(C)c2)n1	D1 antag -44
COc1ccccc1NS(=O)(=O)c1cc([N+](=O)[O-])ccc1N/N=C/c1c(C)[nH]c2ccccc12	D1 ag 62
[O-][N+]1=c2ccc(Nc3ccccc3)cc2=NC12CCCCC2	D1 antag -55
COc1ccc(-c2cc(C(=O)N3CC4(C)CC3CC(C)(C)C4)no2)cc1OC (centres undefined)	none
Cc1oc(-c2cccc(Cl)c2)nc1CN1CCC(C(=O)NCc2ccco2)CC1	none
CCOc1ccccc1C(=O)Nc1ccc(C(=O)c2ccccc2)cc1	none
NC(=O)C1CCN(c2nc(-c3cc4ccccc4o3)cs2)CC1	D1 antag -33
CCOc1ccccc1NC(=O)C1CCCN(S(=O)(=O)c2cccs2)C1 (centres undefined)	none
O=C(c1cc2sccc2n1Cc1ccccc1)N1CCCc2ccccc21	none
O=Cc1ccc(Oc2ccc(F)cc2)nc1	none
Cc1ccc(Cc2nc3ccccc3nc2SCC(=O)N2CCCc3ccccc32)cc1	none
c1ccc(N2CCN(c3ncnc4c3nc3n4CCCCC3)CC2)cc1	none
Cc1cc(C)n(-c2nc(NCCN(C)C)c3c4c(sc3n2)CCCC4)n1	D1 ag 33

Compound activity deposited in PubChem by National Center for Advancing Translational Sciences (NCATS).
